Measured values reported in ChEMBL document CHEMBL1201862, “PubChem BioAssay data set” (2004).
Potency and affinity values are given separately.

Assay: A High Throughput Confirmatory Assay used to Identify Novel Compounds that Inhibit Mycobacterium Tuberculosis in the absence of Glycerol using Purified and Synthesized Compounds (5).
Assay type: functional; call rule not given here

| SMILES | IC90 |
| --- | --- |
| CCCc1cc(C(N)=S)ccn1 | > 100 µM (active) |
| CNC(=O)CSc1nc2ccccc2c(=O)[nH]1 | > 100 µM (active) |
| Cc1[nH]c2ccccc2c1C(=O)COC(=O)c1ccc([N+](=O)[O-])s1 | > 68.8 µM (active) |
| Cc1cc(Br)ccc1NC(=O)c1cnc(N2CCN(c3ccccn3)CC2)c2ccccc12 | > 100 µM (active) |
